Inconclusive results are not listed. The source made the active and inactive calls. Calls come from the whole dose curve; as a rule, active = well fitted cell-killing curve with a large enough effect; inconclusive = small, poorly fitted or top-dose-only effect, or effect the other way; inactive = flat fitted curve, though single readings scatter.
What was measured:
Assay in all cases: Primary qHTS to identify gynecologic anti-cancer compounds using libraries of approved drugs and bioactive compounds (AID 1345084); note: nearly all actives have a fitted effect of over 55% in size
Details in all cases: Gynecologic cancer cell panel viability, ATPlite luminescence, 48 h; series mostly up to 57.5 µM
[1] = test system: PA-1
How it was run: (§1)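 Cytotoxicity screen measuring ATP content by luciferase luminescence. Each compound is applied at five concentrations for 48 h at 37 C with 5% CO2.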

[2] = test system: SKOV3
How it was run: as §1

[3] = test system: Tov-21-G
How it was run: as §1

[4] = test system: Tov112D
How it was run: as §1
% is set by controls: 0 for no effect and ±100 for the full control effect.

COC(=O)c1ccccc1O[C@@H]1O[C@H](CO[C@@H]2OC[C@@H](O)[C@H](O)[C@H]2O)[C@@H](O)[C@H](O)[C@H]1O
inactive: Potency [1] | Potency [2] | Potency [3] | Potency [4]

C[C@]12CCC[C@](C)(C(=O)O)C1CCC13CC(CO)C(CCC12)C3 (stereo partly drawn)
inactive: Potency [1] | Potency [2] | Potency [3] | Potency [4]

COC1OC(O)C2(CCC3(O2)C(C)CC2OC(=O)C4(C)CCCC3(C)C24)C1O (stereo not drawn)
inactive: Potency [1] | Potency [2] | Potency [3] | Potency [4]

COCc1c(O)c(C(=O)O)c(C)c2c1OC(=O)c1c(C)cc(O)c(CO)c1O2
inactive: Potency [1] | Potency [2] | Potency [3] | Potency [4]

O=C(Nc1cc(-c2ccccc2)nn1-c1ccccc1F)c1ccc([N+](=O)[O-])cc1
inactive: Potency [1] | Potency [2] | Potency [3] | Potency [4]

CC1=C(C)C(=O)OC(C(C)C2C(O)CC3C4C5OC5C5(O)CC(OC6OC(CO)C(OC7OC(C)C(O)C(O)C7O)C(O)C6O)CC(O)C5(C)C4CCC32C)C1 (stereo not drawn)
inactive: Potency [1] | Potency [2] | Potency [3] | Potency [4]

COc1ccc(/C=C/C(=O)N2CCCC2)cc1
inactive: Potency [1] | Potency [2] | Potency [3] | Potency [4]

Cc1cn2cc(CC(=O)N3CCC4(CC3)CN(Cc3ccc(-n5nccn5)cc3Cl)C4)nc2s1
inactive: Potency [1] | Potency [2] | Potency [3] | Potency [4]

CC(=O)O[C@@H]1C(=O)C(C)=C(CCC(C)CC(=O)O)[C@@]2(C)CCCC(C)(C)C12 (stereo partly drawn)
inactive: Potency [1] | Potency [2] | Potency [3] | Potency [4]

On1ncc(C2CCNCC2)c1-c1cccc(-c2ccccc2)c1
inactive: Potency [1] | Potency [2] | Potency [3] | Potency [4]

Cc1ncc(NC(=O)c2ccc(CN3CCN(C)CC3)c(C(F)(F)F)c2)cc1Nc1nccc(-c2cccnc2)n1
inactive: Potency [1] | Potency [2] | Potency [3] | Potency [4]

COC(=O)Cn1nc(-c2cccc(OC)c2)c2ccccc21
inactive: Potency [1] | Potency [2] | Potency [3] | Potency [4]

Cc1c(F)cc(C(=O)NC2CC2)cc1-c1ccc(C(=O)NCC(C)(C)C)cn1
inactive: Potency [1] | Potency [2] | Potency [3] | Potency [4]

COc1ccc(/C=C/C(=O)O[C@@H]2[C@@H](O)[C@@H](O)[C@H](O[C@H]3[C@@H]4C=CO[C@@H](O[C@@H]5O[C@H](CO)[C@@H](O)[C@H](O)[C@H]5O)[C@@H]4[C@@]4(CO)O[C@@H]34)O[C@H]2C)cc1
inactive: Potency [1] | Potency [2] | Potency [3] | Potency [4]

C[C@@H]1O[C@@H](O[C@H]2[C@H](OC(=O)[C@]34CCC(C)(C)C[C@H]3C3=CCC5[C@@]6(C)C[C@@H](O)[C@@H](O[C@@H]7O[C@H](CO)[C@@H](O)[C@H](O)[C@H]7O)[C@@](C)(CO)C6[C@H](O)C[C@@]5(C)[C@]3(C)CC4)OC[C@H](O)[C@@H]2O)[C@H](O)[C@H](O[C@@H]2OC[C@](O)(CO)[C@H]2O)[C@H]1O[C@@H]1OC[C@@H](O)[C@H](O[C@H]2O[C@H](C)[C@@H](O)[C@H](O)[C@@H]2O)[C@H]1O (stereo partly drawn)
inactive: activity change, negative = cytotoxicity [1] 3.83% [at 6.55 µM] | activity change, negative = cytotoxicity [2] 3.05% [at 6.55 µM] | activity change, negative = cytotoxicity [3] -0.147% [at 6.55 µM] | activity change, negative = cytotoxicity [4] 7.72% [at 6.55 µM]

COC(=O)C1C(O)CCC2CN3CCc4c([nH]c5ccccc45)C3CC21 (stereo not drawn)
inactive: Potency [1] | Potency [2] | Potency [3] | Potency [4]

CC1C2=CC(=O)OC2(O)CC2C1CCC1C(C)(C)CCC(O)C21C (stereo not drawn)
inactive: Potency [1] | Potency [2] | Potency [3] | Potency [4]

O=C(O)[C@H](Cc1ccccc1)Oc1ccc(-c2ccccc2)cc1
inactive: Potency [1] | Potency [2] | Potency [3] | Potency [4]

CC[C@@H](Nc1c(Nc2cccc(C(=O)N(C)C)c2O)c(=O)c1=O)c1ccc(C)o1
inactive: Potency [1] | Potency [2] | Potency [3] | Potency [4]

C[C@@]12CC3(S(=O)(=O)O)OC(O1)[C@]1(COC(=O)c4ccccc4)[C@H]3C[C@]21O[C@@H]1O[C@H](CO)[C@@H](O)[C@H](O)[C@H]1O
inactive: Potency [1] | Potency [2] | Potency [3] | Potency [4]

C=C1CCC2[C@](C)(CO)CCC[C@@]2(C)[C@@H]1CCC1=CCOC1=O (stereo partly drawn)
inactive: Potency [1] | Potency [2] | Potency [3] | Potency [4]

C=C(C)C1CCC2(C(=O)OC3OC(COC4OC(CO)C(O)C(O)C4O)C(OC4OC(C)C(O)C(O)C4O)C(O)C3O)CCC3(C(=O)O)C(CCC4C5(C)CCC(=O)C(C)(C)C5CCC43C)C12 (stereo not drawn)
inactive: activity change, negative = cytotoxicity [1] 8.9% [at 11.6 µM] | activity change, negative = cytotoxicity [2] -6.38% [at 11.6 µM] | activity change, negative = cytotoxicity [3] 0.715% [at 11.6 µM] | activity change, negative = cytotoxicity [4] -0.367% [at 11.6 µM]
